Assay results published in PubChem BioAssay AID1159580 (chemical genetic matrix, 2015).
The campaign covered roughly 5,500 compounds. About 2,000 (36%) were called active. About 18% were inconclusive and are not listed. Rule as the data show it: active = normalized growth mostly below about 0.91 (no sharp cut-off); inconclusive = no clear call, values can overlap the other calls; inactive = mostly above about 0.92. The list shows a part of the results.

Experiment: chemical genetic growth profiling, strain panel (AID 1159580);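 also: tested at 20 µM; growth read once vehicle control cultures reached saturation at 30 °C; 1 = growth at the plate median or of vehicle wells; lower values mean less growth of the strain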
Settings: S. cerevisiae deletion strains, growth OD

Measured: normalized growth

O=S(=O)(c1cc(Cl)ccc1Cl)N1CCc2ccccc2C1
inactive: locus YAR019C, strain CDC15, stronger effect = lower value 0.98 | locus YBL105C, strain PKC1, stronger effect = lower value 0.977 | locus YBR135W, strain CKS1, stronger effect = lower value 0.971 | locus YBR136W, strain MEC1, stronger effect = lower value 0.983 | locus YBR160W, strain CDC28, stronger effect = lower value 0.982 | locus YDL017W, strain CDC7, stronger effect = lower value 0.982 | locus YDL028C, strain MPS1, stronger effect = lower value 0.976 | locus YDL101C, strain DUN1, stronger effect = lower value 0.981 | locus YDL108W, strain KIN28, stronger effect = lower value 0.98 | locus YDL132W, strain cdc53, stronger effect = lower value 0.973 | locus YDL214C, strain PRR2, stronger effect = lower value 1.02 | locus YDR052C, strain DBF4, stronger effect = lower value 0.983 | locus YDR054C, strain cdc34, stronger effect = lower value 0.977 | locus YDR226W, strain ADK1, stronger effect = lower value 0.978 | locus YDR477W, strain SNF1, stronger effect = lower value 1.02 | locus YER123W, strain YCK3, stronger effect = lower value 1 | locus YER133W, strain GLC7, stronger effect = lower value 1.02 | locus YFL009W, strain cdc4, stronger effect = lower value 0.967 | locus YFL029C, strain CAK1, stronger effect = lower value 0.978 | locus YFR003C, strain YPI1, stronger effect = lower value 0.981 | locus YFR019W, strain FAB1, stronger effect = lower value 0.99 | locus YFR028C, strain CDC14, stronger effect = lower value 0.981 | locus YGR040W, strain KSS1, stronger effect = lower value 1.03 | locus YGR052W, strain FMP48, stronger effect = lower value 1.06 | locus YGR092W, strain DBF2, stronger effect = lower value 0.994 | locus YHR030C, strain SLT2, stronger effect = lower value 0.951 | locus YHR079C, strain IRE1, stronger effect = lower value 0.987 | locus YHR082C, strain KSP1, stronger effect = lower value 1.15 | locus YHR205W, strain SCH9, stronger effect = lower value 0.912 | locus YIL147C, strain SLN1, stronger effect = lower value 0.975 | locus YJL095W, strain BCK1, stronger effect = lower value 0.96 | locus YJL128C, strain PBS2, stronger effect = lower value 0.925 | locus YJL157C, strain FAR1, stronger effect = lower value 1.01 | locus YJR016C, strain ILV3, stronger effect = lower value 0.985 | locus YJR066W, strain TOR1 (second series), stronger effect = lower value 1.02 | locus YJR066W, strain TOR1, stronger effect = lower value 1.11 | locus YKL048C, strain ELM1, stronger effect = lower value 1 | locus YKL067W, strain YNK1, stronger effect = lower value 1 | locus YKL101W, strain HSL1, stronger effect = lower value 0.994 | locus YKL193C, strain SDS22, stronger effect = lower value 0.971 | locus YKL203C, strain TOR2, stronger effect = lower value 1.08 | locus YLR113W, strain HOG1, stronger effect = lower value 0.953 | locus YLR133W, strain CKI1, stronger effect = lower value 1 | locus YLR403W, strain SFP1, stronger effect = lower value 0.964 | locus YML070W, strain DAK1, stronger effect = lower value 1.02 | locus YMR001C, strain CDC5, stronger effect = lower value 0.98 | locus YMR205C, strain PFK2 (second series), stronger effect = lower value 0.995 | locus YMR277W, strain FCP1, stronger effect = lower value 0.982 | locus YNL006W, strain LST8, stronger effect = lower value 0.984 | locus YNL020C, strain ARK1, stronger effect = lower value 1.01 | locus YNL161W, strain CBK1, stronger effect = lower value 0.981 | locus YNL183C, strain NPR1, stronger effect = lower value 1.14 | locus YNL207W, strain RIO2, stronger effect = lower value 0.98 | locus YNL222W, strain SSU72, stronger effect = lower value 0.983 | locus YNL307C, strain MCK1 (second series), stronger effect = lower value 0.999 | locus YOL078W, strain AVO1, stronger effect = lower value 0.975 | locus YOL136C, strain PFK27, stronger effect = lower value 1 | locus YOR061W, strain CKA2, stronger effect = lower value 0.99 | locus YOR119C, strain RIO1, stronger effect = lower value 1.08 | locus YOR231W, strain MKK1, stronger effect = lower value 1.06 | locus YOR329C, strain SCD5, stronger effect = lower value 0.985 | locus YPL031C, strain PHO85, stronger effect = lower value 1.01 | locus YPL153C, strain RAD53, stronger effect = lower value 1.01 | locus YPL204W, strain HRR25, stronger effect = lower value 1.02 | locus YPL209C, strain IPL1, stronger effect = lower value 0.979 | locus YPL256C, strain CLN2, stronger effect = lower value 0.987 | locus YPR025C, strain CCL1, stronger effect = lower value 0.977 | locus YPR106W, strain ISR1, stronger effect = lower value 0.986 | locus YPR111W, strain DBF20, stronger effect = lower value 0.978 | strain NNK1, stronger effect = lower value 0.983 | strain TSCII, stronger effect = lower value 0.985
